Screening data from PubChem.
DUX4 inh: inhibitors of DUX4-driven ZSCAN4 reporter expression, primary screen, 293T cells, Gaussia and Italica luciferase. 293T-iDUX4 ZSCAN4-Gaussia luciferase reporter, 24 h; stronger effect = lower value. activity change, negative = inhibition, % (no concentration beside the values). 37,000 tested, 0.8% active;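 active means mean inhibition of at least 10% in the main channel, exceeding the control channel by a set limit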
Numbers stand for hits; n = inactive; ! = not active in a repeat. The sample as a whole holds a higher share of hits than the screen did.

SMILES | DUX4 inh
CC(C)[C@@H]1C(=O)N[C@@H](c2ccccc2)CC=CC[C@H](C)Oc2ccccc2C(=O)N1C (mixture of isomers) | n
O=C(Cc1ccccc1)N1CC(=O)N2[C@H](C1)[C@@H](c1ccc(C#CCc3ccccc3)cc1)[C@@H]2CO | -34
CC=Cc1ccc2n(c1=O)C[C@@H]1[C@@H](CO)[C@H](C(=O)NCC3CC3)N(Cc3ccncc3)[C@H]21 (mixture of isomers) | n
CCCC#Cc1ccc([C@H]2[C@H](CO)N3CCCCN(Cc4ccncc4)C[C@@H]23)cc1 | n
Cc1ccccc1S(=O)(=O)N1[C@@H]2CNC[C@H]1C2c1ccc(-c2cccc(C#N)c2)cc1 (some centres not stated) | n
OC[C@@H]1[C@@H](c2ccc(C#CC3(O)CCCC3)cc2)[C@H]2CN(Cc3ccccc3F)CCCCN12 | n
N#Cc1ccc(-c2ccc(C3[C@H]4CNC[C@@H]3N4C(=O)Nc3ccc(Cl)cc3)cc2)cc1 (some centres not stated) | n
CN(C)C(=O)c1cc2c(c(-c3cccc(C4=CCCCC4)c3)n1)[C@H](CCO)N([S@@](=O)C(C)(C)C)C2 | n
O=C(Nc1ccc(F)cc1)N1C[C@@H]2N[C@H](C1)C2c1ccc(-c2cccnc2)cc1 (some centres not stated) | -37!
C/C=C/c1ccc(C2[C@H]3CNC[C@@H]2N3S(=O)(=O)c2ccccc2C)cc1 (some centres not stated) | n
Cc1cccc(S(=O)(=O)N2C[C@@H]3N[C@H](C2)C3c2ccc(-c3cncnc3)cc2)c1 (some centres not stated) | n
COc1ccc2c3c([nH]c2c1)[C@@H](CO)N(Cc1ccc(Cl)cc1)CC31CCN(C(=O)CN(C)C)CC1 | n
CC(=O)N1CC[C@@H]2[C@H]1c1cc(-c3cccc(F)c3)ccc1N[C@@H]2CO | n
COc1ccc(CN(C)C[C@@H]2Oc3ccc(NC(=O)Nc4c(C)noc4C)cc3C(=O)N([C@@H](C)CO)C[C@H]2C)cc1 | n
COc1cccc(NC(=O)N2CC(=O)N3[C@@H](CO)[C@H](c4ccc(C#CC5CCCCC5)cc4)[C@@H]3C2)c1 | -47
CO[C@H]1CN(C)C(=O)c2cccc(C#N)c2OC[C@@H]2O[C@H](CC[C@H]2OC)CCN(C)C(=O)[C@@H]1C | n
N#Cc1ccc(-c2ccc([C@@H]3[C@@H]4CN(Cc5cocn5)C[C@H]3N4)cc2)cc1 | -75
CN(C)C(=O)[C@H]1[C@H](CO)[C@H]2Cn3c(ccc(-c4cccnc4)c3=O)[C@H]2N1Cc1ccccc1F | n
Cc1ccccc1S(=O)(=O)N1C[C@@H]2N[C@H](C1)C2c1ccc(-c2cccc(C#N)c2)cc1 (some centres not stated) | -71!
O=C(N[C@H]1C=C[C@@H](CC(=O)N2CCc3ccccc3C2)O[C@@H]1CO)C1CCC1 | n
C[C@H]1CN([C@@H](C)CO)C(=O)c2ccccc2-c2ccccc2CO[C@@H]1CN(C)Cc1ccc(Cl)c(Cl)c1 | -42
O=C(Nc1cccc(F)c1)N1C[C@@H]2N[C@H](C1)C2c1ccc(-c2cncnc2)cc1 (some centres not stated) | n
COc1ccc2c3c(n(C)c2c1)[C@H](CO)NCC31CN(Cc2ccc(Cl)cc2)C1 | -48
CN(C)C(=O)c1cccc(-c2ccc(C3[C@H]4CNC[C@@H]3N4S(=O)(=O)Cc3ccccc3)cc2)c1 (some centres not stated) | n
OC[C@H]1Nc2ccc(-c3cccc(F)c3)cc2[C@H]2[C@@H]1CCN2Cc1ccncc1 | -20
SMILES | DUX4 inh
O=C(NC1CCCC1)N1CC2(C1)[C@@H](c1ccccc1)[C@@H](CO)N2CC1CC1 | n
COc1ccc(NC(=O)N[C@@H]2CC[C@H](CCNS(=O)(=O)c3cccc(Cl)c3)O[C@@H]2CO)cc1 | n
CN(C)C(=O)c1cccc(-c2ccc([C@@H]3[C@@H](CO)N4CCCCN(C(=O)C5CCC5)C[C@H]34)cc2)c1 | n
Cc1ccccc1S(=O)(=O)N1CC[C@@H]2[C@H]1c1cc(C#Cc3ccccc3)ccc1N[C@@H]2CO | n
CC(=O)N1CC[C@@H]2[C@@H](CO)N(C)c3ccc(-c4cccc(F)c4)cc3[C@@H]21 | n
COc1ccc2c3c([nH]c2c1)[C@H](CO)N(Cc1ccccc1F)CC31CCN(S(C)(=O)=O)CC1 | n
OC[C@@H]1Nc2ccc(-c3ccc(F)cc3)cc2[C@H]2[C@@H]1CCN2Cc1ccc(F)cc1 | n
COc1cccc(CN2CC3(C2)[C@H](c2ccccc2)[C@@H](CO)N3Cc2ccccc2OC)c1 | -36
OC[C@@H]1[C@@H](c2ccc(C#Cc3ccccc3F)cc2)[C@H]2CN(Cc3cncnc3)CCCCN12 | n
OC[C@@H]1Nc2ccc(-c3cccc(F)c3)cc2[C@@H]2[C@H]1CCN2Cc1ccncc1 | n
C[C@H](CO)N1C[C@H](C)[C@H](CN(C)Cc2ccc(O)cc2)OCc2ccccc2-c2ccccc2C1=O | n
O=C(C1CCCC1)N1CC2(C1)[C@@H](c1ccccc1)[C@@H](CO)N2Cc1ccc(Cl)cc1 | n
COc1cccc(NC(=O)N2C[C@@H](O)COC[C@H]3O[C@H](CC(=O)NC4Cc5ccccc5C4)CC[C@@H]32)c1 | n
CCCNC(=O)N1CC2(CCN(Cc3ccncc3)CC2)c2c(n(C)c3cc(OC)ccc23)[C@@H]1CO | n
O=C(NCc1ccccn1)[C@@H]1[C@@H](CO)[C@@H]2Cn3c(cccc3=O)[C@@H]2N1CCc1ccccc1 | n
COCC#Cc1ccc2c(c1)O[C@H](CN(C)Cc1ccccc1F)[C@@H](C)CN([C@H](C)CO)S2(=O)=O | n
COCC(=O)N1CC(=O)N2[C@H](CO)[C@H](c3ccc(C#Cc4cccnc4)cc3)[C@H]2C1 | -22
COc1ccc2c3c(n(C)c2c1)[C@@H](CO)N(Cc1ccncc1)CC31CCN(C(=O)NC(C)C)CC1 | n
COc1ccc(C#Cc2ccc([C@H]3[C@@H](CO)N4CCCCN(C)C[C@@H]34)cc2)cc1 | n
O=C1N[C@@H](Cc2ccccc2)COCc2cnnn2CC[C@@H]1Cc1cccc(F)c1 | n
C[C@H]1CN([C@@H](C)CO)C(=O)c2c(c3ccccc3n2C)-c2ccccc2CO[C@@H]1CN(C)C | n
C/C=C/c1ccc([C@@H]2[C@H]3CN(CCC(F)(F)F)CCCCN3[C@H]2CO)cc1 | n
CN(C)C(=O)[C@@H]1[C@@H](CO)[C@@H]2Cn3c(ccc(C4=CCCCC4)c3=O)[C@@H]2N1Cc1ccccn1 | n
COc1ccc2c3c(n(C)c2c1)[C@H](CO)N(C)CC31CCN(S(=O)(=O)c2cn(C)cn2)CC1 | n
COc1ccc2c3c(n(C)c2c1)[C@@H](CO)N(C)CC31CCN(CC2CC2)CC1 | n
SMILES | DUX4 inh
O=C(Nc1ccccc1)N1C[C@@H]2N[C@H](C1)C2c1ccc(-c2cccnc2)cc1 (some centres not stated) | -52.2
CCCC(=O)N1CC2(CCN(Cc3cccnc3)CC2)c2c([nH]c3cc(OC)ccc23)[C@@H]1CO | n
COc1ccc(NC(=O)Nc2ccc3c(c2)C(=O)N([C@H](C)CO)C[C@H](C)[C@H](CN(C)S(=O)(=O)c2cccs2)OCCCC[C@H](C)O3)cc1 | n
O=C(C[C@H]1C[C@H]2c3cc(NC(=O)Cc4ccncc4)ccc3O[C@H]2[C@H](CO)O1)NCc1ccc(-c2ccccc2)cc1 | -68
COc1cccc(NC(=O)N2CC(=O)N3[C@H](CO)[C@@H](c4ccc(C#CC5CCCCC5)cc4)[C@H]3C2)c1 | n
COc1ccc(C#Cc2ccc([C@@H]3[C@@H](CO)N4CCCCN(C)C[C@H]34)cc2)cc1 | n
CC(C)CC#Cc1ccc([C@@H]2[C@@H](CO)N3C(=O)CN(C(=O)Cc4ccccc4)C[C@H]23)cc1 | n
Cc1ccccc1S(=O)(=O)N1[C@H](C#N)[C@H](c2ccc(-c3ccc(F)cc3)cc2)[C@H]1CO | n
